Sampled rows, rich in hits. Any-hit rate of the full collection: about 2.8%.
IP6K1 inhibitor: Primary qHTS assay for small molecule inhibitors of Inositol hexaphosphate kinase 1 (IP6K1); Inositol hexakisphosphate kinase 1 (Homo sapiens), Q92551; IP6K1 kinase, ADP-Glo luminescence, 2 h; hits give low values; activity change, % (series mostly up to about 58 µM); 140,000 tested, 0.81% active; AID 1645851, 2021; in the data active means activity change below about -25%; further: on the % scale 0 is the no-effect control and ±100 the full control effect
Target sequence (Q92551 whole entry, looked up): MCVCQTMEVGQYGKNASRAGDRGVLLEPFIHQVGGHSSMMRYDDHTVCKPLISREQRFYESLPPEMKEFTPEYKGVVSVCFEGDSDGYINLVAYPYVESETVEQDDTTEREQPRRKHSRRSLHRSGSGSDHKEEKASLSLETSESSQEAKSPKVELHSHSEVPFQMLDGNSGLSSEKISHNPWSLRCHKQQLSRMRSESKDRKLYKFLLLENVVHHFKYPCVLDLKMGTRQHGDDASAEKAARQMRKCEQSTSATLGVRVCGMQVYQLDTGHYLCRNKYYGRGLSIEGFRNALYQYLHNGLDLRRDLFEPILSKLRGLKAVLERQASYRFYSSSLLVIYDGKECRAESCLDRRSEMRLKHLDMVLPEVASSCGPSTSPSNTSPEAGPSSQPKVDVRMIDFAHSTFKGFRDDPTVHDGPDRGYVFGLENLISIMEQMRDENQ
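ADP-Glo luminescence measures ADP made by human IP6K1 during a 2 h RT reaction with ATP/IP6 (mix at 1.3 mM/130 uM); top library doses 57.5 and 19.1 uM final.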
KDM5B inh: Primary screen for KDM5B Histone Demethylases FDH-coupled qHTS. Lysine-specific demethylase 5B (Homo sapiens), Q9UGL1. KDM5B demethylase, FDH-coupled NADH fluorescence (FDH is formaldehyde dehydrogenase). Potency, µM (doses to about 57.7 µM), hits mostly inhibitors. 220,000 tested, 2.6% active; active means well fitted inhibition curve with a large enough effect; inconclusive means small, poorly fitted or top-dose-only effect; inactive means no such curve, though single readings can be large or run the other way; further: potency means the concentration at half of the fitted maximal effect; 0% is about no effect; nearly all actives have a fitted effect of over 70% in size
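qHTS format, multiple compound concentrations. Buffer 50 mM HEPES pH 7.5/0.01% Tween-20; 200 nM KDM5BΔAP final; 10 min compound preincubation; substrate-mix levels 12.5 µM peptide, 25 µM α-KG, 0.25 mM NAD⁺; 30 min RT; ΔRFU.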
* hit, by the source's call; i = inactive; ? = inconclusive; nt = not tested or not shown.

SMILES | IP6K1 inhibitor | KDM5B inh
CCOC(=O)c1ccc(NC(=O)Cn2c(-c3ccc(F)cc3)nc(C)c(CCO)c2=O)cc1 | 1 | i
CCCc1noc(-c2cccn3c(CNC(=O)C4CCC4)nnc23)n1 | 3 | 28µM*
Cc1cc2ccccn2c1/C(=N/S(=O)(=O)c1cccs1)c1ccccc1 | nt | i
CCc1ccc(/C=C/C(=O)c2ccc(CC(=O)O)cc2)cc1 | nt | i
CNC(=O)c1noc(CNC(=O)C(c2cccc(F)c2)N(C)C)n1 (stereo not drawn) | 8 | i
COc1ccc(CN2CCNc3cc(-c4ccccc4)ncc3C2)cc1 | -19 | ?
Nc1c(Br)cc2oc(-c3cccc4ccccc34)nc2c1Br | nt | i
Cc1nc(-c2c3n(c(=O)n(CC(=O)Nc4ccccc4Cl)c2=O)CCCCC3)no1 | 38 | i
O=C(c1ccc(C(F)(F)F)cc1)N1CCC2(CC1)CCN(Cc1cccs1)c1ccccc1O2 | 13 | ?
Cc1ccccc1-c1cn[nH]c1C1CCN(C(=O)c2cnn3ccccc23)CC1 | 5 | 22µM*
O=C(Nc1ccsc1)O[C@@H]1CO[C@H]2[C@@H]1OC[C@@H]2Nc1nccc(-c2cccc(F)c2)n1 | -3 | i
O=c1ncn(Cc2ccccc2)c2ccc(-c3ccc(F)cc3F)nc12 | 16 | 28µM*
Cc1ccccc1Cc1c(C)nc2c(-c3ccccc3)c(C)[nH]n2c1=O | -19 | ?
COCCN1Cc2ccc(Nc3cccnc3)nc2C(C)(C(=O)Nc2cccc(F)c2)C1 (stereo not drawn) | 9 | ?
O=C(NCc1ccccc1)C1CC(=O)N(c2n[nH]c3cccc(F)c23)C1 (stereo not drawn) | -6 | i
Cc1nn(CC(C)C)c2sc(C(=O)Nc3ccc(S(=O)(=O)N4CCOCC4)cc3)cc12 | nt | i
Cc1ccc(S(=O)(=O)Cc2nc(-c3ccc(C(=O)N4CCOCC4)cc3)oc2C)cc1 | nt | i
Cc1oc(-c2ccccc2)nc1C(=O)NCCN1CCOCC1 | nt | i
Cc1cn2cc(CNC(=O)c3ccc(CN4CCCN(C)CC4)[nH]c3=O)nc2s1 | 14 | 28µM*
Nc1ccc(C(=O)O)c([N+](=O)[O-])c1 | nt | i
CC(=O)c1cc(C(C)(C)C)c(O)c(C(C)(C)C)c1 | nt | i
COc1ccc(C(=O)N2CCC[C@H]2c2nc(-c3ccc(OC)c(OC)c3)no2)cc1OC | -2 | i
O=C(NS(=O)(=O)NC(=O)c1ccccc1)c1ccccc1 | nt | i
CC1=C[C@@H](CN2CCN(CCO)CC2)[C@H](C(C)C)C[C@H]1Cc1nnc(-c2ccc(N(C)C)cc2)o1 | 3 | ?
COc1cccc(C(=O)NCCNC(=O)c2cccc(-c3cc(F)ccc3OC)c2)c1 | -3 | nt
SMILES | IP6K1 inhibitor | KDM5B inh
CC(=O)Nc1ccc(S(=O)(=O)N2C[C@@H]3C[C@H](C2)c2ccc(-c4ccc(OC(F)(F)F)cc4)c(=O)n2C3)cc1 | -5 | ?
CNC(=O)CCn1ncc2cc(OCc3ccccc3-c3cccc(C)c3)ccc21 | 16 | 35µM*
CC(C)c1ccccc1NC(=O)COC(=O)c1cc(=O)c2ccccc2o1 | nt | i
CCNC(=O)N[C@H]1CO[C@H]2[C@@H]1OC[C@@H]2Nc1nccc(-c2cccc(F)c2)n1 | -10 | 32µM*
Cc1ccc(-c2cccc(CN3CCCC(c4nc5ccc(F)cc5c(=O)[nH]4)C3)c2)c(C)c1 (stereo not drawn) | 26 | ?
COc1ccc(-c2noc([C@@H]3CCCN3C(=O)Cc3ccccc3Cl)n2)cc1OC | 0 | 28µM*
Cn1ccc2c(C(=O)NCc3cccnc3)nc(-c3cccc(F)c3)cc21 | 2 | 22µM*
Cc1nn2c(c1-c1ccccc1-c1ccccc1)N(Cc1cccc(O)c1)CCC2 | -3 | 28µM*
OCC1CCCCN1CCNc1nccc(-c2cccnc2)n1 (stereo not drawn) | 8 | 25µM*
O=C(c1ccccc1)N1Cc2ccccc2CC2(CCCCN2Cc2ccncc2)C1 (stereo not drawn) | -13 | i
Cc1cn2nc(C(=O)NCCc3ccccc3)cc2c(N2CCSCC2)n1 | 9 | ?
CCNc1c(NC(=O)Nc2cccc(Cl)c2C)c(=O)oc2ccccc12 | nt | i
COc1ccc(N2C(=O)CCS2(=O)=O)cc1S(=O)(=O)N1CCCc2ccccc21 | nt | i
O=C1NC(=NC2CCCC2)C2(CCN(Cc3ccc(F)cc3)C2)N1c1cc(F)cc(F)c1 (stereo not drawn) | 0 | i
O=C(c1cnn2ccccc12)N1CCC(Cc2cccc(CO)c2)C1 (stereo not drawn) | -17 | 28µM*
Cc1cc(C)n2nc(C)c(C(=O)N[C@@H]3COCC[C@@H]3OCC3CC3)c2n1 | 10 | 22µM*
CCCC(=O)c1cc2c(cc1NC(=O)c1ccco1)OCCO2 | nt | i
Cc1noc(C)c1-c1cc2c(cc(C)n2C)c(-c2ccnn2C)n1 | -11 | ?
CN1CCC2(C1)CN(CC1CC1)c1ccc(C(=O)NCc3cccs3)cc12 (stereo not drawn) | -2 | ?
Cc1nnc(-c2cc(-c3cnn(C)c3)ccn2)n1C1CCCCC1 | -2 | i
CCCNC(=O)N1CC[C@@H](CC(=O)O)[C@@H](CC2=NCCc3ccc(OC)cc32)C1 | 25 | 40µM*
CC(=O)N1C[C@H](NC(=O)c2cc3c(n(C)c2=O)CCCC3)[C@@H](C2CC2)C1 | 20 | 28µM*
CCN(CC)C(CNC(=O)c1cn(C)c2ccccc12)c1ccccc1 (stereo not drawn) | nt | i
O=C(Nc1ccc(Nc2ccccc2)nc1)c1cc[n+]([O-])cc1 | nt | i
Cc1noc(-c2ccc3c(c2)OCO3)c1C(=O)NC(C)CCc1ccccc1 (stereo not drawn) | -12 | 28µM*
SMILES | IP6K1 inhibitor | KDM5B inh
N#Cc1cccc(CN2Cc3[nH]cnc3C[C@H]2C(=O)NCc2ccco2)c1 | 18 | 32µM*
CCCn1c(CSc2nnc(C3CC3)n2-c2ccccc2)nc2cc(S(=O)(=O)N(C)C)ccc21 | nt | i
O=C(Nc1ccc(Cl)cc1)c1nc2c(o1)CCN(Cc1ccc3c(c1)CCO3)CC2 | 6 | 32µM*
Cc1cccn2cc(-c3cccc(NS(=O)(=O)c4ccc(Cl)c(Cl)c4)c3)nc12 | 7 | i
c1ccc(Nc2cc3c(cn2)NCCN(Cc2ccccn2)C3)cc1 | 3 | 35µM*
O=c1c2ccccc2c(-c2cccs2)nn1CC(O)COCc1ccccc1F (stereo not drawn) | nt | i
COC(=O)CNC(=O)/C=C/c1ccc(C#N)cc1 | nt | i
CN(CC(=O)Nc1ccccc1SC(F)F)S(=O)(=O)c1ccc2ccccc2c1 | nt | i
COc1cncc(Nc2ncc(-c3cccc(N(C)C)c3)c3c2OCC3)c1 | 20 | 32µM*
COc1ccc(-c2nc(N3CCOCC3)cc3c2CN(Cc2cnn(C)c2)C3=O)cc1OC | 11 | i
O=C(NCc1cccnc1)c1nc(-c2ccccc2)cc2[nH]ccc12 | -8 | 35µM*
CNC(=O)c1c(C)nc2cnccn12 | -4 | nt
O=C(c1ccncc1)N1CCCN(Cc2cccnc2)c2ccccc21 | 0 | i
C=CCNC(=O)CC1COc2ccc(C(=O)NCCOC)cc2N1C (stereo not drawn) | 4 | 28µM*
O=C(OCc1ccccc1)N1CCC2(CC1)C(=NC1CCCCC1)NC(=O)N2c1cccnc1 | 2 | 28µM*

Screening data deposited in PubChem by National Center for Advancing Translational Sciences (NCATS).
